Inconclusive results are not listed. Active and inactive are the calls of the source. The call rests on the fitted dose curve; in most records, active means well fitted cell-killing curve with a large enough effect; inconclusive means small, poorly fitted or top-dose-only effect, or effect the other way; inactive means no such curve, though single readings can be large or run the other way.
Experiment: Quantitative High-Throughput drug screen in 47 multiple myeloma cell lines against the NCATS MIPE library collection: U266_ATCC cell viability assay (AID 1919864); further: nearly all actives have a fitted effect of over 35% in size
Settings: U266 myeloma viability, CellTiter-Glo ATP luminescence, 48 h; series mostly up to 45.8 µM
Method in brief: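 Cells were exposed to library compounds for 48 hours, after which ATP was measured by CellTiter-Glo. Signal was taken as median relative luminescence units.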
Potency means the concentration at half of the fitted maximal effect.

SMILES	Potency
CNc1nccc(-c2cccnc2Oc2cc(C(=O)Nc3cccc(C(F)(F)F)c3)ccc2C)n1	16.6 µM (active)
COc1cccc(-c2ccc(NC(=O)C3=C(C(=O)O)CCC3)c(F)c2)c1	13.2 µM (active)
CCCCN1CCC(CNC(=O)c2c3n(c4ccccc24)CCCO3)CC1	4.69 µM (active)
C[C@]12CC[C@H](O)CC1=CCC1C2CC[C@]2(C)C(n3cnc4ccccc43)=CCC12 (stereo partly specified)	inactive
Cc1ccc(CN2CCNCC2)cc1NC(=O)CNc1ccc(F)c(F)c1	29.6 µM (active)
NC(=O)c1c(OCc2c(F)cc(Br)cc2F)nsc1NC(=O)NCCCCN1CCCC1	29.6 µM (active)
CNC(=O)CN1CCC(Oc2cc3c(Nc4cccc(Cl)c4F)ncnc3cc2OC)CC1	inactive
NCC(=O)Nc1ccc(-n2nc(C(F)(F)F)cc2-c2ccc3c(ccc4ccccc43)c2)cc1	20.9 µM (active)
Cc1cc(Nc2cc(CN3CCOCC3)c3nc(C)c(Cc4ccc(Cl)cc4F)n3n2)n[nH]1	20.9 µM (active)
COc1c(N2C[C@@H]3CCCN[C@H]3C2)c(F)cc2c(=O)c(C(=O)O)cn(C3CC3)c12	inactive
NC(=O)c1cccc2cn(-c3ccc([C@@H]4CCCNC4)cc3)nc12	inactive

Reference: PubChem BioAssay (NCATS)
